Among all 5,500 compounds or so, about 2,000 (36%) were called active. Roughly 18% stayed inconclusive and do not appear here. Cut-off read from the data, not from the text of the source: active = normalized growth mostly below about 0.91 (no sharp cut-off); inconclusive = no clear call, values can overlap the other calls; inactive = mostly above about 0.92. The list shows a part of the results.
Experiment: chemical genetic growth profiling, strain panel (AID 1159580);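 note: tested at 20 µM; growth read once vehicle control cultures reached saturation at 30 °C; 1 = growth at the plate median or of vehicle wells; lower values mean less growth of the strain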
Details: S. cerevisiae deletion strains, growth OD

Measured: normalized growth

COc1cc(-c2cc(=O)c3c(O)c(OC)c(OC)c(OC)c3o2)cc(OC)c1OC
inactive: locus YAL021C, strain ccr4, active compounds read low 1.01 | locus YAL026C, strain drs2, active compounds read low 1.01 | locus YAL030W, strain snc1, active compounds read low 1.01 | locus YBL061C, strain skt5, active compounds read low 1.01 | locus YBR009C, strain hhf1, active compounds read low 1.01 | locus YBR023C, strain chs3, active compounds read low 1.01 | locus YBR171W, strain sec66, active compounds read low 1.01 | locus YBR231C, strain swc5, active compounds read low 1.01 | locus YBR279W, strain paf1, active compounds read low 0.998 | locus YCL011C, strain gbp2, active compounds read low 1.01 | locus YCL016C, strain dcc1, active compounds read low 1.01 | locus YCL061C, strain MRC1, active compounds read low 1.03 | locus YCL069W, strain vba3, active compounds read low 1.01 | locus YCR088W, strain abp1, active compounds read low 1.01 | locus YDL005C, strain med2, active compounds read low 1.02 | locus YDL040C, strain nat1, active compounds read low 1.01 | locus YDR001C, strain nth1, active compounds read low 1.01 | locus YDR069C, strain doa4, active compounds read low 1.02 | locus YDR137W, strain rgp1, active compounds read low 0.997 | locus YDR159W, strain sac3, active compounds read low 1.03 | locus YDR195W, strain ref2 1.02 | locus YDR297W, strain sur2, active compounds read low 1.01 | locus YDR334W, strain swr1, active compounds read low 1.01 | locus YDR335W, strain msn5, active compounds read low 1.03 | locus YDR392W, strain spt3, active compounds read low 0.97 | locus YEL003W, strain gim4, active compounds read low 1.01 | locus YEL037C, strain rad23, active compounds read low 1.01 | locus YEL061C, strain CIN8 (second series), active compounds read low 1.01 | locus YER015W, strain faa2, active compounds read low 1.01 | locus YER016W, strain bim1, active compounds read low 1.02 | locus YER111C, strain swi4, active compounds read low 1 | locus YER155C, strain BEM2 (second series), active compounds read low 1 | locus YFR010W, strain ubp6, active compounds read low 1.01 | locus YGL167C, strain pmr1, active compounds read low 1.02 | locus YGL173C, strain kem1, active compounds read low 1.01 | locus YGL227W, strain vid30, active compounds read low 1.01 | locus YGL240W, strain doc1, active compounds read low 1.04 | locus YGL253W, strain hxk2, active compounds read low 1 | locus YHR013C, strain ard1, active compounds read low 1 | locus YHR027C, strain rpn1, active compounds read low 1.01 | locus YHR142W, strain chs7, active compounds read low 0.99 | locus YJL092W, strain hpr5, active compounds read low 1.02 | locus YJL095W, strain BCK1 (second series), active compounds read low 1.01 | locus YJL115W, strain asf1, active compounds read low 1.01 | locus YJL129C, strain trk1, active compounds read low 1 | locus YJL154C, strain vps35, active compounds read low 1.01 | locus YJL164C, strain tpk1, active compounds read low 0.999 | locus YJL166W, strain qcr8, active compounds read low 1.01 | locus YJL187C, strain SWE1, active compounds read low 1.01 | locus YKL160W, strain elf1, active compounds read low 1.01 | locus YKR026C, strain gcn3, active compounds read low 1.01 | locus YKR091W, strain srl3, active compounds read low 1.01 | locus YLL001W, strain dnm1, active compounds read low 1.02 | locus YLL026W, active compounds read low 1.01 | locus YLL041C, strain sdh2, active compounds read low 1.01 | locus YLR027C, strain aat2, active compounds read low 1.01 | locus YLR221C, strain rsa3, active compounds read low 1 | locus YLR258W, strain gsy2, active compounds read low 1.01 | locus YLR262C, strain YPT6 (second series), active compounds read low 1.01 | locus YLR320W, strain mms22, active compounds read low 1.02 | locus YLR342W, strain FKS1, active compounds read low 1.02 | locus YLR357W, strain rsc2, active compounds read low 0.994 | locus YLR370C, strain arc18, active compounds read low 1.02 | locus YLR384C, strain iki3, active compounds read low 1.01 | locus YML120C, strain ndi1, active compounds read low 1 | locus YMR058W, strain fet3, active compounds read low 1 | locus YMR125W, strain sto1, active compounds read low 0.999 | locus YMR129W, active compounds read low 1.01 | locus YMR205C, strain PFK2, active compounds read low 1.02 | locus YMR231W, strain pep5, active compounds read low 1.01 | locus YNL071W, strain lat1, active compounds read low 1 | locus YNL209W, strain ssb2, active compounds read low 1 | locus YNL248C, strain rpa49, active compounds read low 1 | locus YNL322C, strain KRE1 (second series), active compounds read low 1.02 | locus YNR049C, strain mso1, active compounds read low 1.01 | locus YOR001W, strain rrp6, active compounds read low 0.999 | locus YOR070C, strain gyp1, active compounds read low 1 | locus YOR080W, strain dia2, active compounds read low 1.01 | locus YOR083W, strain WHI5, active compounds read low 0.995 | locus YOR106W, strain vam3, active compounds read low 1 | locus YOR265W, strain rbl2, active compounds read low 1.01 | locus YOR270C, strain vph1, active compounds read low 0.99 | locus YOR290C, strain snf2, active compounds read low 0.933 | locus YPL051W, strain arl3, active compounds read low 1 | locus YPL078C, strain atp4, active compounds read low 0.999 | locus YPL106C, strain sse1, active compounds read low 1.03 | locus YPL240C, strain hsp82, active compounds read low 1.01

COc1ccc(-c2cc(=O)c3c(O)cc(OC)cc3o2)cc1
inactive: locus YHR030C, strain SLT2, active compounds read low 0.924 | locus YHR079C, strain IRE1, active compounds read low 0.925 | locus YJL095W, strain BCK1, active compounds read low 0.931 | locus YJR066W, strain TOR1, active compounds read low 0.874 | locus YLR113W, strain HOG1, active compounds read low 0.905 | locus YNL183C, strain NPR1, active compounds read low 0.887 | locus YOR231W, strain MKK1, active compounds read low 0.919 | locus YPL256C, strain CLN2, active compounds read low 0.94
